Measured values reported in PubChem BioAssay (EPA / NIEHS).
Inconclusive results are not listed. Calls of active or inactive are those of the source. The calls were made as follows, unless noted: active = hit-call score of the fitted dose curve at least 0.9, where 1 is the maximum; inconclusive = response in the unintended direction; inactive = score below 0.9.

How the values were obtained:
[1] = system: Sodium/Iodide Symporter (NIS), SLC5A5 (gene 6528); test: CPHEA_Stoker_NIS_Inhibition_RAIU: CPHEA's Radioactive Iodide Uptake (RAIU) Assay for Sodium/Iodide Symporter (NIS) Inhibition, Stoker and Laws Labs (AID 2283841)
How it was run: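 Test chemicals, six concentrations from 0.001 to 100uM in 0.5% DMSO, were co-incubated with carrier-free 125I (final 329pM) on hNIS-HEK293T-EPA monolayers in pH 7.4 HEPES-buffered HBSS. Plates stood 2 hours at room temperature, then were washed cold and counted.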

[2] = biological target: zebrafish Thyroid Hormone Receptor beta (TRb), thrb (gene 30607) (UniProt Q9PVE4); test: ATG_zfTRb_XSP2: Attagene TRANS-FACTORIAL Multi-Species (XSP1) HepG2 Assay for zebrafish Thyroid Hormone Receptor beta (TRb) (AID 2283836)
zebrafish Thyroid Hormone Receptor beta (TRb), thrb (gene 30607), sequence (Q9PVE4 whole entry, looked up): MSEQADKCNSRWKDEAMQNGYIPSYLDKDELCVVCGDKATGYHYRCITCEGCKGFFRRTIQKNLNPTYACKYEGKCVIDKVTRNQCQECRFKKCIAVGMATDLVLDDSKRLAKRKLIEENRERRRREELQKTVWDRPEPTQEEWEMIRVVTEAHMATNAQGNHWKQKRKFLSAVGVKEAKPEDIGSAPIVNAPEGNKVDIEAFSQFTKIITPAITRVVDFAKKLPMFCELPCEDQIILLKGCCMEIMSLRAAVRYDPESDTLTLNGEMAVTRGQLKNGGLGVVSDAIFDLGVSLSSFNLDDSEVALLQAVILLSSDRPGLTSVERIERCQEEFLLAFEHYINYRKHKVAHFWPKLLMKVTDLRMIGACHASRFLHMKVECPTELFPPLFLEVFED
How it was run: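 Reporter transcripts were measured by RT-PCR with fluorescent primer extension and capillary electrophoresis, 24 h after chemical dosing of transiently transfected HepG2 cells. Activity was scored as upward signal versus DMSO baseline.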

[3] = biological target: human Thyroid hormone Receptor alpha (TRa), THRA (gene 7067) (UniProt P10827); test: ATG_hTRa_XSP2: Attagene TRANS-FACTORIAL Multi-Species (XSP2) HepG2 Assay for human Thyroid hormone Receptor alpha (TRa) (AID 2283838)
human Thyroid hormone Receptor alpha (TRa), THRA (gene 7067), sequence (P10827 whole entry, looked up, the tested form may be a part): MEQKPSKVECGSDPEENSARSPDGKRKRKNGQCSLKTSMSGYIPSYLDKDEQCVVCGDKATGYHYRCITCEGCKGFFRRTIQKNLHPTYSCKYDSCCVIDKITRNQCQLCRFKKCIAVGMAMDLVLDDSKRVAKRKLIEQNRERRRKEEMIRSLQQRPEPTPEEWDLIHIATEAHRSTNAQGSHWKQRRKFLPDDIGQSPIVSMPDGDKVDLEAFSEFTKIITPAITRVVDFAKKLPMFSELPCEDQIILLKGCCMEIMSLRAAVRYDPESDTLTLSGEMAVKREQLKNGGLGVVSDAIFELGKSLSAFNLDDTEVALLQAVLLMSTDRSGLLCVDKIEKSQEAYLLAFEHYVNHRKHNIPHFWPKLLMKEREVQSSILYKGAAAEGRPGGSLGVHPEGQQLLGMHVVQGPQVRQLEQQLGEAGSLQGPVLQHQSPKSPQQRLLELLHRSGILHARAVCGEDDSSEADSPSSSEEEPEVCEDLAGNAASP
How it was run: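 Gain-of-signal in reporter mRNA, relative to DMSO, after 24 h dosing of transfected HepG2; quantitation by RT-PCR fragment analysis on capillary electrophoresis.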

[4] = biological target: frog Thyroid hormone Receptor alpha (TRa), thra-a (gene 397942) (UniProt P15204); test: ATG_frTRa_XSP2: Attagene TRANS-FACTORIAL Multi-Species (XSP2) HepG2 Assay for frog Thyroid hormone Receptor alpha (TRa) (AID 2283839)
frog Thyroid hormone Receptor alpha (TRa), thra-a (gene 397942), sequence (P15204 whole entry, looked up, the tested form may be a part): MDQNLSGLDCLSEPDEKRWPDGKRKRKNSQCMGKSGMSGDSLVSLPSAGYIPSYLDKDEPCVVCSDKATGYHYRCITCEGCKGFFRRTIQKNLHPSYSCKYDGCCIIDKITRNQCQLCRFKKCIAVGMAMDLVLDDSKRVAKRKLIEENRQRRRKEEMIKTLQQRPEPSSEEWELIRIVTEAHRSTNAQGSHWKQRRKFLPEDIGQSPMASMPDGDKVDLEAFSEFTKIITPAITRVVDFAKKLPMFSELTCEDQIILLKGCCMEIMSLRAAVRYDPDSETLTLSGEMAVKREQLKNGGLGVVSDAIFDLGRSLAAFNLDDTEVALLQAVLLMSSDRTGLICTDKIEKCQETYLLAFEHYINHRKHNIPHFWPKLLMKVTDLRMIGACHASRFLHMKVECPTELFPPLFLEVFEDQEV
How it was run: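 HepG2 cells transiently transfected with multiplexed GAL4-UAS reporter units expressing chimeric frog TRα-Gal4; reporter mRNA read 24 h after dosing by RT-PCR, FAM-labelled primer extension, HpaI digest and capillary electrophoresis. Gain of signal fitted versus DMSO.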

[5] = biological target: human Thyroid hormone Receptor beta (TRb), THRB (gene 7068) (UniProt P10828); test: ATG_hTRb_XSP2: Attagene TRANS-FACTORIAL Multi-Species (XSP2) HepG2 Assay for human Thyroid hormone Receptor beta (TRb) (AID 2283840);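 also: actives raise reporter mRNA so potency reflects agonist-like gain of signal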
human Thyroid hormone Receptor beta (TRb), THRB (gene 7068), sequence (P10828 whole entry, looked up, the tested form may be a part): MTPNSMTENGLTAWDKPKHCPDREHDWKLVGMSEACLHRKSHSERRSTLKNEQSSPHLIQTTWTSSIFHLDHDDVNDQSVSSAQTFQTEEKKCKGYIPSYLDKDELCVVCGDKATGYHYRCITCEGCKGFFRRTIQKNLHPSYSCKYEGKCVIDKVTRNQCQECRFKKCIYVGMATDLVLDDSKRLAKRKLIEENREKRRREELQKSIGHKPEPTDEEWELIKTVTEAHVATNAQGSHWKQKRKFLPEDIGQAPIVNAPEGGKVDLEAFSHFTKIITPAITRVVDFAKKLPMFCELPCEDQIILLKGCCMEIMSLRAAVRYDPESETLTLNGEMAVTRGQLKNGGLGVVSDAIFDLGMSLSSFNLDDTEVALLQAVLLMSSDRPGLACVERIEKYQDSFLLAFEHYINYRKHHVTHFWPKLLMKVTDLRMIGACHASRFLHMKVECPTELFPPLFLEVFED
How it was run: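 HepG2 cells were transiently transfected with GAL4-UAS multiplexed reporter units expressing chimeric NR-Gal4 proteins, dosed 24 h; reporter mRNA was quantified by RT-PCR, fluorescent labeling, HpaI digestion and capillary electrophoresis, fitted for gain of signal versus DMSO.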

[6] = CEETOX_H295R_OHPREG_noMTC: CeeTox H295R High-throughput Steroidogenesis Assay for OH-Pregnenolone (OHPREG), maximum tolerated concentration (MTC) filtered results only (AID 2283912; active = hit-call score of the fitted dose curve at least 0.9, where 1 is the maximum; inactive = score below 0.9); conditions: actives raise or lower the signal
How it was run: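 Medium 17alpha-hydroxypregnenolone quantified by reverse-phase HPLC-MS/MS after 48 h chemical exposure of forskolin-prestimulated (10 uM, 48 h) H295R, 0.1% DMSO final. Fitting bidirectional relative to DMSO; no maximum-tolerated-concentration filtering applied.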

[7] = CEETOX_H295R_OHPROG_noMTC: CeeTox H295R High-throughput Steroidogenesis Assay for OH-Progesterone (OHPROG), maximum tolerated concentration (MTC) filtered results only (AID 2283914; active = hit-call score of the fitted dose curve at least 0.9, where 1 is the maximum; inactive = score below 0.9); conditions: actives raise or lower the signal
How it was run: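 After 48 h forskolin (10 uM) prestimulation, H295R adrenal cells received test chemical in 0.1% DMSO for 48 h. Medium 17alpha-hydroxyprogesterone was MTBE-extracted and measured by HPLC-MS/MS; gain or loss relative to DMSO, no MTT-based MTC filtering.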

[8] = CEETOX_H295R_ANDR_noMTC: CeeTox H295R High-throughput Steroidogenesis Assay for Androstenedione (ANDR), maximum tolerated concentration (MTC) filtered results only (AID 2283915; active = hit-call score of the fitted dose curve at least 0.9, where 1 is the maximum; inactive = score below 0.9); conditions: actives raise or lower the signal
How it was run: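 Androstenedione secreted into medium was measured by LC-MS/MS after MTBE extraction. Human adrenal H295R cells received 10 uM forskolin for 48 h before 48 h chemical exposure (0.1% DMSO). Gain or loss fitted against DMSO, including concentrations above the MTT-derived MTC.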

[9] = CEETOX_H295R_ESTRADIOL_noMTC: CeeTox H295R High-throughput Steroidogenesis Assay for Estradiol, maximum tolerated concentration (MTC) filtered results only (AID 2283919; active = hit-call score of the fitted dose curve at least 0.9, where 1 is the maximum; inactive = score below 0.9); conditions: actives raise or lower the signal
How it was run: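 Readout: dansyl-derivatized estradiol quantified by LC-MS/MS in medium from H295R cells dosed 48 h (0.1% DMSO) following 48 h forskolin (10 uM) prestimulation. Gain or loss of signal fitted against DMSO; no MTC filtering applied.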

[10] = CEETOX_H295R_PROG_noMTC: CeeTox H295R High-throughput Steroidogenesis Assay for Progesterone (PROG), maximum tolerated concentration (MTC) filtered results only (AID 2283920; active = hit-call score of the fitted dose curve at least 0.9, where 1 is the maximum; inactive = score below 0.9); conditions: actives raise or lower the signal
How it was run: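 Progesterone secreted into medium was measured by HPLC-MS/MS after MTBE extraction, following 48 h chemical exposure (0.1% DMSO) of forskolin-prestimulated (10 uM, 48 h) H295R adrenal cells. Gain or loss fitted against DMSO; no MTC filtering.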

[11] = CEETOX_H295R_ESTRONE_noMTC: CeeTox H295R High-throughput Steroidogenesis Assay for Estrone, maximum tolerated concentration (MTC) filtered results only (AID 2283921; active = hit-call score of the fitted dose curve at least 0.9, where 1 is the maximum; inactive = score below 0.9); conditions: actives raise or lower the signal
How it was run: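 Estrone in spent medium, quantified by tandem MS following dansyl chloride derivatization, after 48 h chemical exposure (0.1% DMSO) of forskolin-prestimulated (10 uM, 48 h) H295R cells; concentrations not MTC-filtered, bidirectional fit against DMSO.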

[12] = CEETOX_H295R_TESTO_noMTC: CeeTox H295R High-throughput Steroidogenesis Assay for Testosterone (TESTO), maximum tolerated concentration (MTC) filtered results only (AID 2283924; active = hit-call score of the fitted dose curve at least 0.9, where 1 is the maximum; inactive = score below 0.9); conditions: actives raise or lower the signal
How it was run: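 Medium testosterone, measured by HPLC-MS/MS after liquid-liquid extraction, was fitted in both directions relative to DMSO without MTC filtering. Adrenal H295R cells received 48 h chemical exposure (0.1% DMSO final) after 48 h forskolin (10 uM) prestimulation; viability by MTT.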

[13] = ATG_XTT_Cytotoxicity_XSP2: Cytotoxicity Assessment in the Attagene TRANS-FACTORIAL Multi-Species (XSP2) HepG2 Assay (AID 2283837)
How it was run: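 XTT-based cell number read-out in human HepG2 liver cells carrying transfected reporter units, measured 24 h after chemical dosing. Activity is signal loss versus DMSO baseline.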

CCOP(=O)(OCC)Oc1nc(Cl)c(Cl)cc1Cl
outcome [1]: inactive

COP(=S)(OC)Oc1ccc([N+](=O)[O-])c(C)c1
outcome [2]: inactive | outcome [3]: inactive | outcome [4]: inactive | outcome [5]: inactive | outcome [1]: inactive

Cc1c(COC(=O)[C@@H]2[C@H](/C=C(\Cl)C(F)(F)F)C2(C)C)cccc1-c1ccccc1
outcome [2]: inactive | outcome [3]: inactive | outcome [4]: inactive

CC(C)NC(=O)N1CC(=O)N(c2cc(Cl)cc(Cl)c2)C1=O
outcome [2]: inactive | outcome [3]: inactive | outcome [4]: inactive

CC(C)N1C(=O)N(c2ccccc2)CSC1=NC(C)(C)C
AC50 [1]: 27.8 µM (active)

CC1(C)CON(Cc2ccccc2Cl)C1=O
outcome [1]: inactive

Nc1c(Cl)c(Cl)nc(C(=O)O)c1Cl
outcome [1]: inactive

CC(C)Oc1cccc(NC(=O)c2ccccc2C(F)(F)F)c1
outcome [1]: inactive

COc1ccc(-c2ccccc2)cc1NNC(=O)OC(C)C
AC50 [1]: 50 µM (active)

Cc1ccc(N=CN(C)C=Nc2ccc(C)cc2C)c(C)c1
outcome [1]: inactive

CCN(CC)c1nc(C)cc(OP(=S)(OC)OC)n1
outcome [1]: inactive

CSC(=O)c1c(C(F)F)nc(C(F)(F)F)c(C(=O)SC)c1CC(C)C
outcome [5]: inactive | outcome [1]: inactive

O=C(Nc1ccccc1-c1ccc(Cl)cc1)c1cccnc1Cl
outcome [1]: inactive

CCOc1cc(C(C)(C)C)ccc1C1COC(c2c(F)cccc2F)=N1 (stereo not drawn)
AC50 [1]: 1.21 µM (active)

COC(=O)c1c(C(F)F)nc(C(F)(F)F)c(C2=NCCS2)c1CC(C)C
outcome [1]: inactive | outcome [6]: inactive | AC50 [7]: 7.98 µM (active) | outcome [8]: inactive | outcome [9]: inactive | AC50 [10]: 13.8 µM (active) | outcome [11]: inactive | outcome [12]: inactive

O=C1C2CC=CCC2C(=O)N1SC(Cl)(Cl)Cl (stereo not drawn)
AC50 [1]: 36 µM (active)

C=C(C)CN(CC)c1c([N+](=O)[O-])cc(C(F)(F)F)cc1[N+](=O)[O-]
outcome [2]: inactive | outcome [3]: inactive | outcome [4]: inactive | outcome [5]: inactive | AC50 [1]: 5.45 µM (active)

Clc1cccc(C(Cl)(Cl)Cl)n1
outcome [1]: inactive

CO/N=C(/C1=NOCCO1)c1ccccc1Oc1ncnc(Oc2ccccc2Cl)c1F
AC50 [1]: 9.92 µM (active)

CCCCC(O)(Cn1cncn1)c1ccc(Cl)cc1Cl (stereo not drawn)
outcome [1]: inactive

CC(C)=CC1C(C(=O)OCc2coc(Cc3ccccc3)c2)C1(C)C (stereo not drawn)
outcome [1]: inactive

C=CCOC(=O)C(C)(C)OC(=O)c1cc(-n2c(=O)cc(C(F)(F)F)n(C)c2=O)ccc1Cl
outcome [1]: inactive

COP(=S)(OC)SCn1nnc2ccccc2c1=O
outcome [2]: inactive | outcome [13]: inactive | outcome [3]: inactive | outcome [4]: inactive | outcome [5]: inactive | outcome [1]: inactive
